High-throughput results (PubChem BioAssay)
This is a sample that favours compounds with a hit; in the whole collection about 4.1% have one here.
hgDAF12 agonist: H. glycines DAF-12 receptor agonists, primary screen, cell-based, luminescence, HEK293, GAL4 fusion, UAS-luciferase | Nuclear hormone receptor DAF-12 (Heterodera glycines), GAL4 fusion | HEK293 GAL4-hgDAF12 UAS-luciferase reporter, agonist luminescence; normalized to butyrate control | activation, % at 6.8 µM | actives 1.8% (n = 370,000) | AID 687014, 2013;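 active means activation above a cutoff set at the mean of all screened compounds plus 3 SD, cut at about 10% in these data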;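 further: 0% = DMSO wells and 100% = sodium butyrate wells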
hcDAF-12 act: H. contortus DAF-12 nuclear receptor activators, primary screen, cell-based, luminescence, HEK293, lit1-tk-luc reporter; actives 1.4% (n = 370,000); AID 652067, 2013; activation, % at 6.8 µM; HEK293 hcDAF-12 lit1-tk-luc reporter; 0% DMSO, 100% Δ7-dafachronic acid;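 active means activation above the mean of all tested compounds plus 3 SD, cut at about 5.5% in these data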;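 further: 100% = response to 3 µM Δ7-dafachronic acid high control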
ssDAF-12 act: S. stercoralis DAF-12 nuclear receptor activators, primary screen, cell-based, luminescence, HEK293, GRIP1 co-expression, lit1-tk-luc | Nuclear hormone receptor DAF-12 (Strongyloides stercoralis) | HEK293 ssDAF-12/GRIP1 lit1-tk-luc reporter; % of 3 µM dafachronic acid response | activation, % at 6.8 µM | actives 1% (n = 370,000) | AID 652126, 2013;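 active means activation above the mean over all tested compounds plus 3 SD, cut at about 0.9% in these data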;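 further: 0% = DMSO-only wells and 100% = 3 µM delta7-dafachronic acid wells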
DAX1 inh-1: DAX1 (NR0B1) inhibitors on StAR promoter, primary screen, cell-based, luminescence, SF-1 (NR5A1), full-length DAX-1. HEK293T StAR-luciferase reporter, SF-1/DAX-1 repression relief. inhibition, % at 6.8 µM. actives 1.1% (n = 370,000). AID 652010, 2013;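 active means inhibition above the mean over all tested compounds plus 3 SD, cut at about 3.6% in these data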;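 further: 0% = DAX-1 cells with DMSO and 100% = cells lacking DAX-1 with DMSO; higher inhibition means more luminescence from relief of DAX-1 repression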
DAX1 inh-2: DAX1 (NR0B1) inhibitors, primary screen, cell-based, HEK293, Gal4-DAX1, luciferase luminescence; HEK293 Gal4-DAX1 luciferase reporter; inhibition, % at 6.75 µM; actives 0.99% (n = 340,000); AID 504766, 2011;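 active means inhibition above the mean over all tested compounds plus 3 SD, cut at about 4.2% in these data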;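 further: 0% = DAX1-transfected cells with DMSO and 100% = empty-vector control cells with DMSO; inhibition shows as a rise in luminescence from relieved DAX1 repression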
Target sequence (P51843 207-470 limits assumed): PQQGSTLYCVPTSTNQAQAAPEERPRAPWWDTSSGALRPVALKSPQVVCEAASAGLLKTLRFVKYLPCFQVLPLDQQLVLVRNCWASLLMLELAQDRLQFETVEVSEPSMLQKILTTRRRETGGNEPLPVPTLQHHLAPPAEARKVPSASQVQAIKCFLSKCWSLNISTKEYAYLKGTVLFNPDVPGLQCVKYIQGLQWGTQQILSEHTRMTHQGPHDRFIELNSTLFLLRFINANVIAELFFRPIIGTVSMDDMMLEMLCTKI
Starred values were filed as active, the others as inactive; nt = no result given.

SMILES | hgDAF12 agonist | hcDAF-12 act | ssDAF-12 act | DAX1 inh-1 | DAX1 inh-2
O=C(Nc1ccc(Br)cc1)OC1CC2CC1[C@H]1CCCCN1C2 (stereo partly specified) | -2 | 0 | 0 | 0 | nt
O=C(NCCc1ccccc1)OCc1cn(Cc2cccc(Cl)c2)nn1 | 2 | -1 | -2 | 0 | nt
O=C(Cc1ccc2cccnc2c1)c1ccc(O)cc1O | 11* | 3 | 0 | 2 | 0
CCOc1ccc(C(=O)NCC(=O)OCc2nnc(-c3ccccc3)o2)cc1OCC | -2 | 0 | -1 | 4.2* | 1
O=[N+]([O-])c1nn(-c2ccc(Cl)cc2)n(O)c1=NCc1ccccc1 | 3 | -2 | -1 | 0 | 5.0*
Cc1ccc(N/N=C(\C#N)C(N)=S)cc1C | 5 | 3 | -2 | 0 | 1
Clc1ccc(-c2cc(CSc3ccccc3)on2)cc1 | 13* | 1 | -1 | 2 | 3
c1ccc(-c2ccc(-c3nc(-c4ccncc4)no3)cc2)cc1 | 7 | 2 | -1 | 3 | 3
Cc1ccc(S(=O)(=O)N2CCCc3nc(C)c(C)cc32)cc1 | -2 | -2 | 0 | -2 | nt
S=C(NNc1ccnc2cc(Cl)ccc12)Nc1ccc(Cl)cc1Cl | 0 | -1 | -2 | -1 | 0
Cc1cc(OCC(=O)N2CCN(c3ccccn3)CC2)c(C)cc1Br | -2 | -1 | -1 | 1 | -1
CCC(=O)Nc1ccc(-c2csc(NNC(C)=O)n2)cc1 | 2 | 1 | 0.9* | 0 | 0
C/C(=N\NC(=O)c1ccccc1F)c1ccc2c(c1)Nc1ccccc1S2 | 11* | 0 | -1 | 1 | 0
Cc1ccc2nc3sc(C(=O)N4CCOCC4)c(N)c3cc2c1 | 9 | 6.5* | 1 | 3.7* | 1
CN(Cc1ccccc1)C(=O)CN1C(=O)NC2(CCCC2)C1=O | 2 | 1 | -1 | -1 | 0
Cc1cc(-c2ccc3ccccc3c2)n2ncnc2n1 | 1 | -1 | 0 | 0 | -1
NS(=O)(=O)c1ccc(NC(=O)c2cccc3cc4ccccc4nc23)cc1 | 1 | -3 | 0.9* | -3 | -1
O=C(CSc1ccccn1)Nc1ccc2c(c1)OCCO2 | 10 | 2 | 0 | 1 | 4
CC1(C)OC2COC(c3[nH]nc4c(=O)[nH]c(=O)[nH]c34)C2O1 (stereo unspecified) | -1 | 0 | 0 | 1 | 0
CCCC1NC(=O)c2cc3ccccc3cc2-n2c1nc1cc(Cl)ccc1c2=O (stereo unspecified) | 0 | 1 | 1.4* | 1 | 1
O=C(c1cc(COc2ccc(F)cc2Cl)on1)N1C[C@H]2CC[C@H]1C2 | 5 | 1 | 0 | 3 | 3
CCC(c1nnc(SCC(=O)NCCc2ccc(OC)c(OC)c2)n1Cc1ccccc1)N(C)C (stereo unspecified) | -1 | 0 | 1.2* | 0 | 3
COc1cccc(OC)c1C(=O)Nc1ccc2c(c1)Cc1ccccc1-2 | 2 | 6.4* | 0 | 1 | 3
Cc1c(Cc2ccccc2)c(=O)oc2cc(OCC(=O)N3CCC(C(N)=O)CC3)ccc12 | 1 | -1 | -1 | 0 | 1
Cc1cc(NC(=O)CSc2ccc(-c3cccc([N+](=O)[O-])c3)nn2)no1 | -2 | 2 | 0 | 4.0* | 0
SMILES | hgDAF12 agonist | hcDAF-12 act | ssDAF-12 act | DAX1 inh-1 | DAX1 inh-2
O=C(Nc1ccc2oc(-c3ccccc3)nc2c1)c1ccc2c(c1)OCCO2 | -5 | -2 | -2 | -2 | -1
CCOC(=O)CN1C(=O)N(c2ccc(OC)cc2)[C@H]2CC3c4ccccc4C[C@]3(C)[C@@H](C(=O)N(C)C3CCCCC3)C[C@H]21 (stereo partly specified) | -5 | -2 | -2 | -2 | nt
CC(=O)c1ccc(NC(=O)c2ccn[nH]2)cc1 | 8 | 5 | 0 | 2 | 2
COC(=O)c1c(-c2ccccc2)c[nH]c1C | -1 | -1 | 0 | 0 | 4.8*
Cc1ccc(-n2c(Cn3ncc4ccccc4c3=O)n[nH]c2=S)cc1 | -1 | 1 | 1.3* | 0 | 1
Cc1nn2cc(-c3ncc(C(F)(F)F)cc3Cl)cnc2c1Br | 13* | 3 | 0 | 2 | nt
CCOC(=O)CC[C@@H]1CC[C@]2(CCCN(C(=O)C3CCCC3)C2)O1 | 3 | 2 | -1 | 0 | nt
NS(=O)(=O)c1ccc(NC(=O)CSc2nc3ccccc3c(=O)n2-c2ccc(Br)cc2)cc1 | -3 | -2 | -2 | -1 | nt
COc1ccc(NC(=O)CSc2nnc(-c3n[nH]c4c3CCC4)n2N)cc1OC | 4 | -1 | -2 | -1 | nt
CCOC(=O)C1(Cc2cccc(OC)c2)CCCN(C(=O)CCc2cccnc2)C1 (stereo unspecified) | 12* | 0 | -1 | 0 | 4
CCCC1CCC(=NNS(=O)(=O)c2ccc(C)c([N+](=O)[O-])c2)CC1 (stereo unspecified) | 2 | -1 | -1 | 0 | 0
c1cncc(-c2csc(-c3cccnc3)n2)c1 | 6 | 1 | -1 | -1 | 4.7*
CC(C)c1ccc(/C=C/C2=NNC(=O)CC2)cc1 | 11* | 0 | -1 | 2 | 2
CCOc1ccc2cc(C#N)c(SCC(=O)N3CCOCC3)nc2c1 | 11* | 3 | 0 | 3 | 3
CN(CC#Cc1ccccc1)C(N)=NC(=O)/C=C/c1cccc(C(F)(F)F)c1 | -3 | -2 | -2 | 0 | nt
COc1ccccc1/C=C/c1ccc2cccc(O)c2n1 | 5 | 6 | 0 | 1 | 3
Cc1cccc(NC(=O)CN2CCN(C(=O)c3cc(C4CC4)nn3-c3ccccc3)CC2)c1C | -4 | 3 | -1 | 0 | 0
CCOC(=O)CC1C(=O)NCCN1C(=S)NC(=O)c1ccc(C)c(Br)c1 (stereo unspecified) | -2 | -1 | -1 | -1 | 1
O[C@H](COc1cc(F)cc(F)c1)CN1CCC(C(O)(c2ccccc2)c2ccccc2)CC1 | -2 | -1 | -1 | -1 | nt
COCCNC(=S)N1CCN(c2nc(-c3cccc(OC)c3)cs2)CC1 | 0 | -1 | -2 | -1 | 4.3*
COc1cc(C)c(C(=O)Oc2cc(C)c(C(=O)O)c(O)c2C)c(OC)c1C | 3 | 0 | -1 | -2 | 4.3*
COc1ccccc1-c1nc2s/c(=C\c3cccs3)c(=O)n2n1 | 1 | 2 | 0 | 0 | 2
C/C(=N\NC(=O)c1nn(C)cc1Br)c1cccc(NC(=O)C2CCCC2)c1 | 11* | 1 | 0 | 2 | 2
